Reference: PubChem BioAssay (NCI)
Compounds without any hit were thinned out: in the full panel of roughly 83,000, 20% have a hit.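 Activity criterion: percent growth below 10, measured after cells in 96-well plates were exposed to a single compound concentration for 48 hours.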 Active and inactive are the calls of the source.

Experiments:
Assay in all cases: NCI-60 one-dose screen, 48 h (100 = growth as untreated, 0 = no growth, -100 = all killed)
Conditions in all cases: 10 µM unless noted
[1] = tested on: SR leukemia
[2] = tested on: RPMI-8226 leukemia
[3] = tested on: OVCAR-8 ovarian
[4] = tested on: OVCAR-5 ovarian
[5] = tested on: OVCAR-4 ovarian
[6] = tested on: SK-OV-3 ovarian
[7] = tested on: IGROV1 ovarian
[8] = tested on: HS 578T breast
[9] = tested on: NCI/ADR-RES ovarian

Measured: growth

O=C(CCCCCCN1CC(=O)N2[C@@H](c3ccccc3Br)c3[nH]c4ccccc4c3C[C@H]2C1=O)NO
inactive: [1] 14% | [2] 12% | [3] 34.1% | [4] 50.9% | [5] 88.1% | [6] 75.5% | [7] 48.3% | [8] 59.6% | [9] 83.7%

C/C(=N\NC(N)=S)c1nnn(-c2ccc([N+](=O)[O-])cc2)c1C
inactive: [1] 110% | [2] 103% | [3] 98.6% | [4] 98.7% | [5] 108% | [6] 104% | [7] 100% | [8] 96.3%

CN1CCN(CCNc2nc(-c3cccc(NS(=O)(=O)c4cccc5c(N(C)C)cccc45)c3)cs2)CC1
inactive: [1] 23.4% | [2] 35.8% | [3] 75.9% | [4] 90.3% | [5] 71.5% | [6] 91.6% | [7] 78.5% | [8] 87.9%

O=C(/C=C/c1cc(Cl)ccc1Cl)Nc1ncc(Cc2ccc(Cl)cc2)s1
inactive: [1] 14% | [2] 16.2% | [4] 23.9% | [5] 30.4% | [6] 35.6%
active: [3] 1.15% | [7] 5.94% | [8] 6.99% | [9] -5.33%

CC(=O)c1c([Si](C)(C)C)c2cc(C#N)ccn2c1C(=O)c1ccc(Br)cc1
inactive: [1] 87.9% | [2] 92.1% | [3] 94.8% | [4] 79% | [5] 76.2% | [6] 98.3% | [7] 68.7% | [8] 79.3% | [9] 88.6%

O=C1/C(=C/C=C/c2ccco2)SC(=S)N1Cc1ccccc1
inactive: [1] 46.3% | [2] 93.6% | [3] 100% | [4] 105% | [5] 95.1% | [6] 103% | [7] 92.9% | [8] 104% | [9] 99.8%

COc1cc(OC)cc(-c2cc(-c3c[nH]c4ccccc34)nc(-c3c[nH]c4ccccc34)c2C#N)c1
inactive: [1] 81.3% | [2] 99% | [3] 102% | [4] 109% | [5] 102% | [6] 99.9% | [7] 93.7% | [8] 102%

CN1CCN(Cc2ccc(NC(=O)c3cncc(C#Cc4cnc5ccc(N6CCOCC6)nn45)c3)cc2C(F)(F)F)CC1
active: [1] -28.4% | [2] -23.9% | [3] -37.6% | [4] -20.4% | [5] -19.7% | [6] -31.9% | [7] -32.8% | [8] -27.8%

CN1CCN(CC#CCn2c3c(c4ccccc42)C[C@]2(C)[C@H]4CC=C5[C@@H]6CC(C)(C)CC[C@]6(C(=O)N6CCOCC6)CC[C@@]5(C)[C@]4(C)CC[C@H]2C3(C)C)CC1
inactive: [2] 45.5% | [3] 84.8% | [4] 87.2% | [5] 88.1% | [6] 103% | [7] 77.6% | [8] 91.3% | [9] 76.8%
active: [1] -4.82%

COc1ccc2c(c1)C=CC1(O2)Oc2ccc(OC)cc2C=C1C (stereo not given)
inactive: [1] 11.3% | [2] 19% | [3] 17.5% | [4] 29.7% | [5] 74.6% | [6] 57.2% | [7] 24.5% | [8] 22.3%
active: [9] 9.17%

CN1CCN(CCCCCC(=O)Nc2nc(-c3cccc(NS(=O)(=O)c4cccc5c(N(C)C)cccc45)c3)cs2)CC1
active: [1] -4.68%
inactive: [2] 34.9% | [3] 87.8% | [4] 91.6% | [5] 89.6% | [6] 105% | [7] 87.8% | [8] 73.1%

NS(=O)(=O)c1ccc(CCn2c(-c3ccc(C(=O)O)cc3)nc(-c3ccccc3)c2-c2ccccc2)cc1
inactive: [1] 99.7% | [2] 100% | [3] 111% | [4] 103% | [5] 99.4% | [6] 111% | [7] 108% | [8] 101% | [9] 105%

Cc1ccc(/C=N/Nc2nc(Nc3ccccc3)nc(Nc3ccc(S(N)(=O)=O)cc3)n2)cc1
inactive: [1] 35.5% | [2] 44% | [3] 69.2% | [4] 84.5% | [5] 69.6% | [6] 110% | [7] 53.4% | [8] 62.9% | [9] 101%

COc1ccc(/C=N/NC(=O)c2c(N)nn(C)c2Nc2ccccc2)cc1Oc1ccccc1
inactive: [1] 87.8% | [2] 82.1% | [3] 87.7% | [4] 92.4% | [5] 92.2% | [6] 112% | [7] 93.5% | [8] 93.6% | [9] 92.6%

Brc1ccc(-c2cc(-c3ccc4c(c3)OCCO4)n[nH]2)s1
inactive: [1] 17.7% | [2] 13.4% | [3] 36% | [4] 58.1% | [5] 71.7% | [6] 55.1% | [7] 34.6% | [8] 51.4%
active: [9] 6.64%
